The record followed here is PubChem BioAssay (EPA / NIEHS).

Inconclusive results are not listed. Active and inactive are the calls of the source. The calls were made as follows: active = hit-call score of the fitted dose curve at least 0.9, where 1 is the maximum; inconclusive = response in the unintended direction; inactive = score below 0.9.

For the assay, the target named is Peroxisome proliferator-activated receptor gamma (Homo sapiens) (UniProt P37231). The experiment in a line: OT_PPARg_PPARgSRC1_0480: Odyssey Thera (OT) 8-hour Protein-Complementation Assay for Peroxisome Proliferator-activated Receptor Gamma / SRC-1 Co-activator (AID 2283387).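 Also: nuclear to cytoplasmic split Venus YFP fluorescence ratio reporting PPARg SRC-1 interaction.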 Put shortly: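 HEK293T transiently transfected with PPARg and SRC-1 fused to Venus YFP fragments, compounds 8 h at 37C. Fixed, Draq5-stained cells imaged; nuclear/cytoplasmic 488 nm fluorescence ratio over at least 350 cells per image; gain fitted versus DMSO.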
Peroxisome proliferator-activated receptor gamma (Homo sapiens), sequence (P37231 whole entry, looked up, the tested form may be a part): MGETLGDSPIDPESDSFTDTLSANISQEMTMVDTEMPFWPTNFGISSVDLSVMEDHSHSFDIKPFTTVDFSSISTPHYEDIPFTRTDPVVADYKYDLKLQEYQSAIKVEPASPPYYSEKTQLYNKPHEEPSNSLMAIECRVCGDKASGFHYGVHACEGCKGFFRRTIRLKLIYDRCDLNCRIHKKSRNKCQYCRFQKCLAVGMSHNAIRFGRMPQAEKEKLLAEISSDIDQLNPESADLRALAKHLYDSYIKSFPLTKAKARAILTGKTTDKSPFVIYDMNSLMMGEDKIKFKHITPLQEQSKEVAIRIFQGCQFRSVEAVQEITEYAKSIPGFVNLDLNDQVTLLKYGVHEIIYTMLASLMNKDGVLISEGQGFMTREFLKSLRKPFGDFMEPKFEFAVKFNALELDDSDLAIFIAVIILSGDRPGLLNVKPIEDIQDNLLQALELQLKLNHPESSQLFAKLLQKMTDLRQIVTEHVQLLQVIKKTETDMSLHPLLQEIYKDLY
For `CCN(CC)c1ccccc1`, the result was inactive. `CCCCC(CC)COC(=O)c1c(Br)c(Br)c(Br)c(Br)c1C(=O)OCC(CC)CCCC` (stereo not drawn): the result was inactive. Regarding `Cc1ccc(N)cc1N`, the outcome was inactive. With `ClC1=C(Cl)C2(Cl)C3C(Cl)C(Cl)CC3C1(Cl)C2(Cl)Cl` (stereo not drawn), the result was inactive.

On to `CCOP(=S)(OCC)SCSCC`, for which the result was inactive. Consider `CCCCc1ccccc1`, for which the result was inactive. With `CCCCCCCc1ccc(O)cc1`, the call was inactive. Regarding `O=P(Oc1ccccc1)(Oc1ccccc1)Oc1ccccc1`, the compound was called inactive. Turning to `OCC1CO1` (stereo not drawn), the result was inactive. As for `CC(C)(C)OOC(C)(C)C`, the compound was called inactive.

For `O=NN1CCCC1`, the compound was called inactive. In the case of `CCCCN(CCCC)N=O`, the call was inactive.

Turning to `CC(C)(C)N(NC(=O)c1ccc(Cl)cc1)C(=O)c1ccccc1`, the compound was called inactive. The value for `O=P(OCC(Br)CBr)(OCC(Br)CBr)OCC(Br)CBr` (stereo not drawn) was “inactive”; that for `CN(C)C(=O)Cl` was “inactive”; that for `O=S1(=O)OCC2C(CO1)C1(Cl)C(Cl)=C(Cl)C2(Cl)C1(Cl)Cl` (stereo not drawn) was “inactive”. Turning to `O=[N+]([O-])c1ccccc1`, the call was inactive. For the compound `Cc1ccc([N+](=O)[O-])cc1C`, the result was inactive. With `CCCCc1ccc(O)cc1`, the compound was called inactive.

In the case of `O=C(CBr)OCc1ccccc1`, the outcome was inactive. Regarding `CCNc1nc(Cl)nc(NC(C)(C)C)n1`, the call was inactive.

For `ClC(Cl)c1ccccc1`, the call was inactive. Take `CCOC(=O)c1ccccc1N`: the compound was classed as inactive. Turning to `CCC(C)(C)c1ccc(O)cc1`, the compound was called inactive.

For the compound `O=[N+]([O-])c1ccc(Cl)c(Cl)c1`, the compound was called inactive. Consider `O=S(=O)(c1ccc(O)cc1)c1ccc(O)cc1`, for which the result was inactive. The entry for `CCCCN(CC)C(=O)SCCC` is “inactive”. The entry for `CCCN(CCC)c1c([N+](=O)[O-])cc(C(C)C)cc1[N+](=O)[O-]` is “inactive”.
